# Reference: article PMC4336329 (PLoS ONE, 2015)
# Among all 310,000 compounds or so, about 14,000 (4.5%) showed an effect of 50% or more. The effect is printed as a negative number. Shown is part of a subset that was picked to be rich in strong results.
# Molecular target: human ether-à-go-go-related gene (hERG) potassium channel (human, UniProt Q12809)
# Assay: primary screen, population patch clamp on CHO cells stably expressing hERG; higher = less effect of the substance
# 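Also: peak tail current of the secondary pulse compared with the same well before compound.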
# Sequence of human ether-à-go-go-related gene (hERG) potassium channel (Q12809 whole entry, looked up): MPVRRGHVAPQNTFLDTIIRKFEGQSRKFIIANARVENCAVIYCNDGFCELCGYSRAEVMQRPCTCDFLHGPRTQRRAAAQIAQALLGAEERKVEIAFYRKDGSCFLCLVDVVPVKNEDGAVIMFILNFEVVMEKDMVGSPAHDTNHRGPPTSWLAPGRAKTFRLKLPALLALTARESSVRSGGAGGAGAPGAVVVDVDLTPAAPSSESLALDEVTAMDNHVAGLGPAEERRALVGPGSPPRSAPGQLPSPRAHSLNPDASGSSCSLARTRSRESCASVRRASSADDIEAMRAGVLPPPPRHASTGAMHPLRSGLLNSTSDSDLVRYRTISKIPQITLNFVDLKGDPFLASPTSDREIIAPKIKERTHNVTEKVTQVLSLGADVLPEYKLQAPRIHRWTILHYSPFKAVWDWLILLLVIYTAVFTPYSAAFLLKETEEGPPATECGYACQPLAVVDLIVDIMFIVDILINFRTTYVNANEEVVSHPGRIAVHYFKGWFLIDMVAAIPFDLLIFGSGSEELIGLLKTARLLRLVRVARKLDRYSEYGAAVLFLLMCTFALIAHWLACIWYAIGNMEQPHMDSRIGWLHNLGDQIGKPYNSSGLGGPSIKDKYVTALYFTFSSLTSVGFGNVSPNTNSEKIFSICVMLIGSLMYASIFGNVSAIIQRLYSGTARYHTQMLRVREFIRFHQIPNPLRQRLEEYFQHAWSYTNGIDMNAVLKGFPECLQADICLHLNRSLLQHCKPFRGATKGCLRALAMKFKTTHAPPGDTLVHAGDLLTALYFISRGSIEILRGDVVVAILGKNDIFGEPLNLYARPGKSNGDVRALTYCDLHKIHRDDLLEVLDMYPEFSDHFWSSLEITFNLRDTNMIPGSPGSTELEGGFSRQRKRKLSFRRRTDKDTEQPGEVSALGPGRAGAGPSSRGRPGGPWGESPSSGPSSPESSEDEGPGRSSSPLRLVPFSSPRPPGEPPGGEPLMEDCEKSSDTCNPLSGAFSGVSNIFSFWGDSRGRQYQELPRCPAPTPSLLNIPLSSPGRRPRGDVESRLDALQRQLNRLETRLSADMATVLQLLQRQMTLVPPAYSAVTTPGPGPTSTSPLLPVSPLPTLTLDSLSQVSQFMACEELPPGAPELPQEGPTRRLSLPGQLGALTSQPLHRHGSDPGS
row,SMILES,"hERG current change (%, negative = inhibition) at 10uM [%]"
1,Cc1cc(NC(=O)CSc2ccc(Cl)cc2)no1,-3.36
2,O=C(N/N=C/c1ccc([N+](=O)[O-])o1)c1cc(-c2ccncc2)nc2ccccc12,-62.9
3,CC(NC(=O)C1C(=O)N(CCO)C2(C)CC1c1ccccc1O2)c1ccccc1 (stereo not shown),-14.4
4,CCOC(=O)C1CCN(Cc2ccc(OC)cc2OC)CC1,-45.2
5,O=C(COC(=O)c1cnccn1)NCc1ccc(Cl)cc1,-3.54
6,CN(Cc1ccc(F)cc1Cl)S(=O)(=O)c1cccs1,-62
7,CCCCCCCNC(=O)C1(CC2CC(c3cccc(Br)c3)=NO2)CCN(C(=O)C2(C)CC2)CC1 (stereo not shown),-26
8,Cc1cccc(C(=O)N2CCCC(N3CCN(c4ccc(F)cc4)CC3)C2)n1 (stereo not shown),-48.4
9,N#Cc1nc(-c2ccco2)oc1NCCCn1ccnc1,-19.7
10,CCCCc1nc(Cl)c(C#N)c2c1CSC(C)(C)C2,-13.1
11,CCOc1ccc(-c2nnc3n2N=C(c2ccc(OC)cc2)CS3)cc1,0.919
12,O=C(NCCN1CCN(Cc2ccccc2Cl)CC1)Nc1ccccc1,-47.5
13,O=C(CN1CCCC1)Nc1ccc(S(=O)(=O)N2CCCCC2)cc1,4.2
14,CCCCN1C(=O)/C(=C/c2ccc(N3CCCCCC3)cc2)C(=O)NC1=S,-22.9
15,CN1CCN(C2CCCCC2NS(=O)(=O)c2ccccc2)CC1 (stereo not shown),9.24
16,COc1cccc(NCc2ccc([N+](=O)[O-])s2)c1,-51
17,Cn1ncc([N+](=O)[O-])c1C(=O)N/N=C/c1ccc(F)cc1,-9.05
18,CCC(=O)N1CCc2cc(Br)cc(S(=O)(=O)N3CCCCCC3)c21,-28.6
19,Cc1c(Cc2ccccc2)c(NCCN(C)C)n2c(nc3ccccc32)c1C#N,-32.4
20,COC(=O)C1=C(C)N(Cc2ccc(OC)c(OC)c2)C(=O)C1,10.7

row,SMILES,"hERG current change (%, negative = inhibition) at 10uM [%]"
1,Cn1c(SCC(=O)OC2CCCCC2)nnc1-c1ccc2c(c1)OCO2,-19.7
2,CCn1c(SCC(=O)Nc2nc(C)c(C)s2)nnc1-c1cccnc1,-26.2
3,COc1ccc(Cl)cc1N1Cc2ccccc2C1,-3.46
4,COc1cc(C(=S)N2CCOCC2)ccc1OC(=O)c1ccc([N+](=O)[O-])cc1[N+](=O)[O-],17.1
5,O=C(CN1CCN(C(=O)N2CCOCC2)CC1)Nc1cc(Cl)ccc1Cl,-59.9
6,Cc1cc(OCCN2CCC(Cc3ccccc3)CC2)ccc1[N+](=O)[O-].O=C(O)C(=O)O,-79.1
7,COCC1CCN(C(=O)c2oc3c(F)cccc3c2C)C1 (stereo not shown),0.639
8,Cc1cccc(-c2nc(CN3CCCC(C(=O)NC4CCCC4)C3)c(C)o2)c1 (stereo not shown),-76.3
9,COc1ccc(Cn2c(=O)[nH]c3cc(C(=O)NC4CCN(Cc5ccccc5)CC4)ccc32)cc1,-3.88
10,N#Cc1ccc(OCC(=O)N2CCN(C(=O)c3ccco3)CC2)cc1,-71
11,CCC(C(=O)NC1CCCC1)N(C(=O)c1snc(C(N)=O)c1N)c1ccc(OC)c(OC)c1 (stereo not shown),15.5
12,Cc1ccc(NC(=O)c2ccc3nc(N4CCOCC4)sc3c2)c(Cl)c1,6.14
13,CS(=O)(=O)Nc1cccc(C2=NN(C(=O)c3ccccc3)C(c3cccs3)C2)c1 (stereo not shown),-14
14,CCOC(=O)c1ccc2ncc(C(=O)OCC)c(NCCCN3CCOCC3)c2c1,-47.3
15,CS(=O)(=O)c1ccccc1C(=O)Nc1cc(Cl)ccc1-n1cncn1,13.4
16,Cc1ccccc1CC1(CO)CCCN(C(=O)c2ccccc2N(C)C)C1 (stereo not shown),-1.63
17,Cc1c(C(=O)N2CCOCC2)sc2nc(-c3ccccc3)cn12,-11.2
18,O=C(NCc1cccnc1)/C(=C/c1ccc(Cl)cc1)NC(=O)c1ccccc1,-68.5
19,Cc1ccc(-c2nnc(Nc3ccc4c(c3)nc(C)n4C)c3ccccc23)cc1,5.03
20,O=C(O)CCNC(=O)/C(=C/C=C/c1ccccc1)NC(=O)c1ccccc1,16.6

row,SMILES,"hERG current change (%, negative = inhibition) at 10uM [%]"
1,COc1ccccc1Nc1nc(N)nc(CSC(=S)N2CCC(C)CC2)n1,-13.7
2,Cc1c(CCC(=O)O)c(=O)oc2cc(OCc3ccccc3F)ccc12,27.4
3,Cc1ccc(NC(=O)COC(=O)COc2cccc3c2OC(C)(C)C3)c(C)c1,19.8
4,COc1ccc(C2=NS(=O)(=O)N(C)C(C(=O)NCc3ccco3)=C2)cc1OC,-48.9
5,CCCCN(C)C(=O)c1ccc2c(c1)S(=O)(=O)c1ccccc1C2=O,-24.4
6,Cc1cc(C)c2c(n1)nn1c(C)c(CCC(=O)NCc3ccco3)c(C)nc21,-12.1
7,O=c1[nH]c(O)c(C=Nc2ccc(F)c(Cl)c2)c(=O)[nH]1,7.3
8,COCCCN=Cc1c(C)[nH]n(-c2ccc(Br)cc2Br)c1=O,20.4
9,COc1ccc(Cc2noc(CN3CCN(Cc4csc(C)n4)CC3)n2)cc1OC,18.2
10,CCOC(=O)C1=C(CN2CCN(C(=O)OCC)CC2)NC(=O)NC1c1ccc2c(c1)OCO2 (stereo not shown),-18.4
11,O=C(Cc1ccc(F)cc1)Nc1c(C(=O)N2CCN(c3ncccn3)CC2)oc2ccccc12,-56
12,O=C(COC(=O)CCCC1=NS(=O)(=O)c2ccccc2N1)Nc1ccccc1,24.7
13,Cc1cc(N/N=C/c2ccccc2O)c2ccccc2n1,-72.5
14,CC(NC(=O)c1cc(F)c(F)cc1Cl)c1ccncc1 (stereo not shown),1.1
15,CCOC(=O)C1(Cc2cccc(OC)c2)CCN(C/C=C/c2ccc(OC)cc2)CC1,-72.3
16,Cc1ccc[n+](Cc2ccc([N+](=O)[O-])cc2)c1.[Br-],27.1
17,COc1cccc2cc(C(=O)NCCC3=CCCCC3)c(=O)oc12,2.79
18,Cc1ccc(S(=O)(=O)N2CCC(C(=O)N[C@H](C(=O)NCc3ccco3)C(C)C)CC2)cc1,-15.9
